The inhibition is the relative decrease from the control value, in per cent.

Results on 40 molecules are retold here after PubChem BioAssay.

SMILES strings stand for the structures. The source made the active and inactive calls.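 Rule for the calls, unless noted: active = growth inhibition above 50% at the single 2 µM test dose, taken to imply half-maximal potency below 2 µM; inactive = the rest.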

The first assay is described as follows: antimalarial activity against Dd2 strain (AID 2302).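 Note: 0% = DMSO untreated growth and 100% = chloroquine plus artemisinin killed control.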 The following applies: P. falciparum Dd2 in RBCs, LDH growth readout, 72 h; at 2 µM; active compounds read high.
Take `COc1ccc(N2CCN(CCCCNC(=O)c3ccc(NC(=O)c4ccc(Cl)cc4)cc3)CC2)c(OC)c1`: the growth inhibition was 22% (inactive).
Consider `Clc1ccc2c(NCCCCCCCCNc3ccnc4cc(Cl)ccc34)ccnc2c1`, for which the growth inhibition is 96% (active).
Same read-out and setting: with `CN1CCN(CCCN(Cc2cccc(-c3cccc(CNCCc4ccccc4)c3)c2)C(=O)Nc2ccccc2)CC1` the figure was 82% (active); with `Cc1nc(-c2cccc(Nc3nccc(NCC(O)c4ccccc4C(F)(F)F)n3)c2)cs1` (stereo not given), 50% (active).
The same measure, in the same setting: then `COc1ccc(NC(=O)CSc2nc(-c3ccccc3Cl)ns2)cc1`, with 75% (active).
The same measure, in the same setting: with `Cc1cnc(NCCc2ccc(F)cc2)nc1N[C@@H](CC(C)C)C(=O)Nc1ccccc1` the figure was 29% (inactive); with `COc1cc(CNC[C@@H](O)[C@H](Cc2ccccc2)NC(=O)c2cc(C3CCCC3)cc(N3CCCC3=O)c2)cc(OC)c1`, 76% (active); with `Cc1cccc2[nH]c(-c3ccc(-c4cccc(CNCc5ccccc5)c4)cc3)nc12`, 52% (active).
Take `CN1N=C2c3ccccc3CCC2C1c1ccc(C#N)cc1` (stereo not given): the growth inhibition was 85% (active).
Consider `Cc1c(C(=O)N2CCc3cc4nccc(N5CCN6CCC[C@H]6C5)c4cc32)cnn1-c1ccc(C#N)cc1`, for which the growth inhibition was 27% (inactive).
Still for that read-out and setting: then `CCOc1cc(C)ccc1C1CCN(CCCCNC(=O)c2coc(-c3ccc(Cl)cc3)c2)CC1`, with 30% (inactive); and `Cc1cc(N[C@@H](Cc2ccccc2)C(=O)NCc2cccs2)nc(NCCOc2ccccc2)n1`, with 31% (inactive).
On the same count and under the same terms, then `COc1cc(COc2c(C)nc(N)nc2N)cc(OC)c1OC`, with -5% (inactive); and `O=C(Nc1cccc(CN2CCCN(CC3CC3)CC2)c1)c1ccc(-c2ccccc2)cc1`, with 5% (inactive).
The same measure, in the same setting: with `C=CCc1cc(Br)ccc1OCCCOc1c(N)nc(N)nc1N` the figure was 0% (inactive); with `Clc1cccc(Nc2ccc3c(N4CCCCC4)ncnc3n2)c1`, 93% (active).
Take `CC(C)Oc1ccc(C=CC(=O)Nc2noc3ccccc23)cc1`: the growth inhibition is 95% (active).
On the same count and under the same terms, with `Cc1ccc2nc(C)cc(NN=Cc3ccc([N+](=O)[O-])o3)c2c1` the figure was 99% (active); with `O=C(NC1CC1)c1cnc(N2CCN(Cc3ccc(Cl)cc3)CC2)c(Cl)c1`, 91% (active).
Same read-out and setting: with `Oc1ccc(CCNc2nc(NCCCOc3cc(CN4CCCCC4)ccc3F)nc(N3CCNCC3)n2)cc1` the figure was -3% (inactive); with `Cc1nc(-c2ccc(-c3ccc(C(=O)Nc4ccc(I)c(OCCN5CCCC5)c4)cc3)c(C)c2)no1`, 35% (inactive); with `c1ccc(C(c2ccccc2)N2CCN(C(c3cccnc3)c3nnnn3C3CCCC3)CC2)cc1` (stereo not given), 59% (active).
The same measure, in the same setting: then `Cc1cc(N)c2cc(NC(=O)c3cccc4ccccc34)ccc2n1`, with 13% (inactive).
`COCCn1c(Sc2ccc(C#N)c([N+](=O)[O-])c2)nnc1-c1ccc(N(C)C)cc1`: the growth inhibition is 66% (active).
Same read-out and setting: with `COc1ccc(-c2nc3ccc(C)nc3nc2-c2ccc(OC)cc2)cc1` the figure was -2% (inactive); with `c1cc(-c2ccc(CN3CCN(c4ccncc4)CC3)cc2)cc(-c2nc3ccccc3[nH]2)c1`, 100% (active); with `Cn1nc(-c2ccc(S(=O)(=O)N3CCC(CCN4CCC(c5c[nH]c6ccccc56)CC4)CC3)s2)cc1C(F)(F)F`, 22% (inactive).
Take `CCCC(CNC(=O)c1cc2c(Cl)cc(Cl)cc2[nH]1)CNc1cc(=O)c2ccccc2[nH]1` (stereo not given): the growth inhibition was 94% (active).
Same read-out and setting: then `CN1CCC(N2CCC(Oc3cccc(C(=O)NCCCC4CCCC4)c3)CC2)CC1`, with 48% (inactive).
Regarding `CCCc1cc(Cc2cnc(N)nc2N)cc(CCC)c1OCCCCC(=O)O`, the growth inhibition is 23% (inactive).
The same measure, in the same setting: with `O=C(NCC1CCC(C(=O)NCCN2CCCCC2)CC1)c1ccc(O)c(-c2ccc(Cl)c(Cl)c2)c1` (stereo not given) the figure was 22% (inactive).
Same read-out and setting: with `COc1ccc(Cc2c(C)nc3nc(N)nc(N)c3c2C)cc1OC` the figure was -4% (inactive); with `CC(C)CCNCc1c(O)ccc2ccccc12`, 51% (active); with `CCn1c(C(C)C)cc2c3c(N)nc(N)nc3ccc21`, -2% (inactive).
On to `COCCn1c(Sc2ncnc3sccc23)nc2ccccc21`, for which the growth inhibition is 72% (active).
On the same count and under the same terms, then `COc1ccccc1CCNc1nc(C)cc(N[C@@H](Cc2ccccc2)C(=O)NCc2cccs2)n1`, with 73% (active).
Still for that read-out and setting: then `Cc1ccc2c(NN=Cc3cccc([N+](=O)[O-])c3)cc(C)nc2c1`, with 97% (active); and `CCCCCCCN(Cc1ccc(OC(C)(C)C(=O)OCC)cc1)C(=O)Nc1ccccc1OCC`, with 94% (active).
Same read-out and setting: with `COc1ccc(CNCc2ccc(-c3ccc(-c4nc5ccc(F)cc5[nH]4)cc3)cc2)cc1` the figure was 83% (active); with `COc1ccc(OC)c(-c2cccc(-c3cccc(NC(=O)c4ccc([N+](=O)[O-])o4)c3)n2)c1`, 97% (active).

The nature of another assay: HepG2 cytotoxicity, primary screen, cytotoxicity control for P. falciparum antimalarial project, cell-based, ATP luminescence (AID 2303;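 active = inhibition above 50%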;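 note: 0% = DMSO wells and 100% = digitonin-killed cells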). To be noted: HepG2 viability, 24-48 h, at 10 µM, active compounds read high.
Turning to `COc1ccc(N2CCN(CCCCNC(=O)c3ccc(NC(=O)c4ccc(Cl)cc4)cc3)CC2)c(OC)c1`, the inhibition was 25% (inactive).
The same measure, in the same setting: with `Clc1ccc2c(NCCCCCCCCNc3ccnc4cc(Cl)ccc34)ccnc2c1` the figure was 2% (inactive); with `CN1CCN(CCCN(Cc2cccc(-c3cccc(CNCCc4ccccc4)c3)c2)C(=O)Nc2ccccc2)CC1`, 92% (active); with `Cc1nc(-c2cccc(Nc3nccc(NCC(O)c4ccccc4C(F)(F)F)n3)c2)cs1` (stereo not given), 48% (inactive).
The same measure, in the same setting: with `COc1ccc(NC(=O)CSc2nc(-c3ccccc3Cl)ns2)cc1` the figure was 11% (inactive); with `Cc1cnc(NCCc2ccc(F)cc2)nc1N[C@@H](CC(C)C)C(=O)Nc1ccccc1`, 19% (inactive).
For `COc1cc(CNC[C@@H](O)[C@H](Cc2ccccc2)NC(=O)c2cc(C3CCCC3)cc(N3CCCC3=O)c2)cc(OC)c1`, the inhibition is 16% (inactive).
On the same count and under the same terms, with `Cc1cccc2[nH]c(-c3ccc(-c4cccc(CNCc5ccccc5)c4)cc3)nc12` the figure was 3% (inactive); with `CN1N=C2c3ccccc3CCC2C1c1ccc(C#N)cc1` (stereo not given), -9% (inactive); with `Cc1c(C(=O)N2CCc3cc4nccc(N5CCN6CCC[C@H]6C5)c4cc32)cnn1-c1ccc(C#N)cc1`, 0% (inactive).
Regarding `CCOc1cc(C)ccc1C1CCN(CCCCNC(=O)c2coc(-c3ccc(Cl)cc3)c2)CC1`, the inhibition was 34% (inactive).
The same measure, in the same setting: then `Cc1cc(N[C@@H](Cc2ccccc2)C(=O)NCc2cccs2)nc(NCCOc2ccccc2)n1`, with 2% (inactive).
Same read-out and setting: with `COc1cc(COc2c(C)nc(N)nc2N)cc(OC)c1OC` the figure was 7% (inactive).
For the molecule `O=C(Nc1cccc(CN2CCCN(CC3CC3)CC2)c1)c1ccc(-c2ccccc2)cc1`, the inhibition is 15% (inactive).
Take `C=CCc1cc(Br)ccc1OCCCOc1c(N)nc(N)nc1N`: the inhibition is 47% (inactive).
Consider `Clc1cccc(Nc2ccc3c(N4CCCCC4)ncnc3n2)c1`, for which the inhibition was 54% (active).
On the same count and under the same terms, with `CC(C)Oc1ccc(C=CC(=O)Nc2noc3ccccc23)cc1` the figure was 2% (inactive); with `Cc1ccc2nc(C)cc(NN=Cc3ccc([N+](=O)[O-])o3)c2c1`, 15% (inactive); with `O=C(NC1CC1)c1cnc(N2CCN(Cc3ccc(Cl)cc3)CC2)c(Cl)c1`, 39% (inactive).
The same measure, in the same setting: with `Oc1ccc(CCNc2nc(NCCCOc3cc(CN4CCCCC4)ccc3F)nc(N3CCNCC3)n2)cc1` the figure was 30% (inactive).
Still for that read-out and setting: with `Cc1nc(-c2ccc(-c3ccc(C(=O)Nc4ccc(I)c(OCCN5CCCC5)c4)cc3)c(C)c2)no1` the figure was 96% (active); with `c1ccc(C(c2ccccc2)N2CCN(C(c3cccnc3)c3nnnn3C3CCCC3)CC2)cc1` (stereo not given), 4% (inactive).
With `Cc1cc(N)c2cc(NC(=O)c3cccc4ccccc34)ccc2n1`, the inhibition was 18% (inactive).
Still for that read-out and setting: with `COCCn1c(Sc2ccc(C#N)c([N+](=O)[O-])c2)nnc1-c1ccc(N(C)C)cc1` the figure was 2% (inactive); with `COc1ccc(-c2nc3ccc(C)nc3nc2-c2ccc(OC)cc2)cc1`, 4% (inactive).
For the molecule `c1cc(-c2ccc(CN3CCN(c4ccncc4)CC3)cc2)cc(-c2nc3ccccc3[nH]2)c1`, the inhibition is 61% (active).
Still for that read-out and setting: with `Cn1nc(-c2ccc(S(=O)(=O)N3CCC(CCN4CCC(c5c[nH]c6ccccc56)CC4)CC3)s2)cc1C(F)(F)F` the figure was 40% (inactive).
Still for that read-out and setting: then `CCCC(CNC(=O)c1cc2c(Cl)cc(Cl)cc2[nH]1)CNc1cc(=O)c2ccccc2[nH]1` (stereo not given), with 9% (inactive); and `CN1CCC(N2CCC(Oc3cccc(C(=O)NCCCC4CCCC4)c3)CC2)CC1`, with 41% (inactive); and `CCCc1cc(Cc2cnc(N)nc2N)cc(CCC)c1OCCCCC(=O)O`, with 18% (inactive).
Consider `O=C(NCC1CCC(C(=O)NCCN2CCCCC2)CC1)c1ccc(O)c(-c2ccc(Cl)c(Cl)c2)c1` (stereo not given), for which the inhibition is -5% (inactive).
Still for that read-out and setting: then `COc1ccc(Cc2c(C)nc3nc(N)nc(N)c3c2C)cc1OC`, with 66% (active); and `CC(C)CCNCc1c(O)ccc2ccccc12`, with 9% (inactive); and `CCn1c(C(C)C)cc2c3c(N)nc(N)nc3ccc21`, with 67% (active).
In the case of `COCCn1c(Sc2ncnc3sccc23)nc2ccccc21`, the inhibition is -8% (inactive).
The same measure, in the same setting: with `COc1ccccc1CCNc1nc(C)cc(N[C@@H](Cc2ccccc2)C(=O)NCc2cccs2)n1` the figure was 18% (inactive); with `Cc1ccc2c(NN=Cc3cccc([N+](=O)[O-])c3)cc(C)nc2c1`, 33% (inactive).
Same read-out and setting: with `CCCCCCCN(Cc1ccc(OC(C)(C)C(=O)OCC)cc1)C(=O)Nc1ccccc1OCC` the figure was -5% (inactive).
For `COc1ccc(CNCc2ccc(-c3ccc(-c4nc5ccc(F)cc5[nH]4)cc3)cc2)cc1`, the inhibition was 70% (active).
Same read-out and setting: with `COc1ccc(OC)c(-c2cccc(-c3cccc(NC(=O)c4ccc([N+](=O)[O-])o4)c3)n2)c1` the figure was 75% (active).
